# Data reported in PubChem BioAssay AID1850 (Southern Research Specialized Biocontainment Screening …, 2009).
# About 1,000 (0.32%) of roughly 310,000 compounds were called active. Only a sample is shown. Measured potencies and affinities stand elsewhere. Values without a mark were called inactive. No rule for the calls is given here.
# Assay: Inhibition of PhoP regulon, Salmonella typhi GFP reporter cells, confirmation, 4 h (AID 1850);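 also: 0% = induced wells with vehicle and 100% = uninduced wells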
# Settings: Salmonella Typhi PhoP-promoter GFP reporter, fluorescence, at 50 µM, active compounds read high
row,Compound,inhibition
1,CCCNC(=O)COc1coc(CN2CCN(c3cccc(Cl)c3)CC2)cc1=O,9.58%
2,Cc1c(NC(=O)c2nn3c(c2Br)NC(c2ccccc2)CC3C(F)(F)F)c(=O)n(-c2ccccc2)n1C (stereo not drawn),-3.46%
3,c1cc2ccc3ccc(CN4CCOCC4)c4ccc(c1)c2c34,-8.34%
4,OC1CCCN(Cc2cccc3ccccc23)C1 (stereo not drawn),-1.87%
5,Cc1nnc(NC(=O)CCSc2ccc(Cl)cc2)s1,-3%
6,CSc1ccc2c(c1)C(N1CCN(C)CC1)Cc1ccccc1S2 (stereo not drawn),12.9%
7,CC(C)c1ccc2c(c1)C(N1CCN(C)CC1)Cc1cccnc1S2 (stereo not drawn),15.7%
8,COc1ccc2c(c1)CC(N1CCN(C)CC1)c1cc(OC)ccc1S2 (stereo not drawn),21.4%
9,COCCCN1CCN(C2Cc3ccccc3Sc3ccc(Cl)cc32)CC1 (stereo not drawn),1.9%
10,CN1CCN(CCOC2Cc3ccccc3Sc3ccc(Cl)cc32)CC1 (stereo not drawn),-19.4%
11,Fc1ccc2c(c1)Sc1ccc(Cl)cc1CC2N1CCN(CCC2OCCO2)CC1 (stereo not drawn),12.3%
12,Cc1cc(C)c(C(=O)/C=C/c2cccc3ccccc23)c(=O)[nH]1,-11.9%
13,CCn1c(=O)cc(SCC(=O)N2CCOCC2)c2ccccc21,0.81%
14,Cc1cccc(OCCc2c(C)[nH]c(=S)[nH]c2=O)c1,-1.55%
15,NC(=O)CSc1nnc(Cn2c(=O)sc3ccccc32)n1CCc1ccccc1,1.95%
16,COc1cccc(NC(=O)CCCCCN2C(=O)[C@@H]3Cc4ccccc4CN3C2=O)c1,6.78%
17,CCN1C(=O)CSC1=Nc1ccc(OC)cc1,-7.25%
18,COc1cc(OC)c(OC)cc1CNCCNC(=O)c1nonc1N,6.25%
19,CN1CCN(C2Cc3ccc(F)cc3Sc3cc(F)c(Cl)cc32)CC1 (stereo not drawn),8.23%
20,CCOC(=O)c1cccnc1NC(=O)c1ccccc1,-7.33%
21,COc1ccccc1C(=O)NC(C(=O)NCCc1nc2ccccc2[nH]1)=C(C)C,-1.36%
22,CCOCCCNc1ncnc2c1[nH]c1ccccc12,0.37%
23,OCCCCCNc1ncnc2ccccc12,2.05%
24,COc1ccc(CNc2ncnc3c2[nH]c2cc(OC)c(OC)cc23)cc1,3.65%
25,COCCNc1ncnc2c1[nH]c1ccccc12,8.5%

row,Compound,inhibition
1,O=c1c2[nH]c3ccccc3c2ncn1CCC1=CCCCC1,-7.17%
2,CC(C)OCCCNc1ncnc2c1[nH]c1ccccc12,11.2%
3,OCCCNc1ncnc2c1[nH]c1ccccc12,2.26%
4,CCN(CC)CCCNc1ncnc2ccccc12,0.53%
5,COc1cc([N+](=O)[O-])cc(/C=N/NC(=O)c2cc(-c3ccccc3)nc3ccccc23)c1O,-2.11%
6,O=C(CCC(=O)c1ccc(F)cc1)NC1CCCN(Cc2ccccc2F)C1 (stereo not drawn),-3.89%
7,O=C(c1cc(Br)ccc1Cl)N1CCCC1,6%
8,Cc1ccc(NS(=O)(=O)c2ccc(C(=O)NCC(c3ccco3)N(C)C)cc2)cc1 (stereo not drawn),-2.21%
9,CCOC(=O)C1=C(O)c2ccccc2C(=O)/C1=C\c1ccc(CC)cc1,-9.78%
10,CCCc1ccc(/C=C2\C(=O)c3ccccc3C(O)=C2C(=O)OCC)cc1,-2.52%
11,Nc1ccc(C(=O)Oc2ccc([N+](=O)[O-])cc2)c(O)c1,-25%
12,N#CCC(=O)Nc1ccc(C(=O)OCC(=O)Nc2ccccc2Sc2ccccc2)cc1,-5.37%
13,Cc1ccccc1OCC(O)CN1CCN(c2ccc(Cl)cc2)CC1 (stereo not drawn),6.16%
14,CNNC(=S)Nc1cccc(C(F)(F)F)c1,6.82%
15,O=C(CC1SC2=NCCN2C1=O)Nc1ccc(Cl)cc1 (stereo not drawn),-0.31%
16,Nc1ccc2c(c1)N1CCN=C1S2,-12.9%
17,Cc1ccc(O)c(-c2cc(C(F)(F)C(F)F)[nH]n2)c1,-3.16%
18,FC(F)C(F)(F)c1cc(-c2ccccc2)n[nH]1,5.29%
19,O=c1nc(-c2ccccc2)n(-c2ccc(Cl)cc2)[nH]1,-11%
20,Cc1ccc(OCCC(=O)Nc2ccc(S(=O)(=O)Nc3cc(C)nc(C)n3)cc2)cc1,-3.66%
21,COC(=O)N/N=C/c1ccc([N+](=O)[O-])s1,-3.8%
22,Cc1ccc(C(=O)N/N=C\c2cccs2)cn1,-3.85%
23,Cc1cc(C(=O)N/N=C/c2ccc([N+](=O)[O-])s2)n[nH]1,21.5%
24,Cn1c(SCC(=O)N/N=C/c2cc([N+](=O)[O-])ccc2O)nnc1-c1ccccc1,2.1%
25,Cc1ccc(C(=O)N/N=C/c2ccc([N+](=O)[O-])s2)cc1,-14.9%

row,Compound,inhibition
1,O=C(N/N=C/c1ccc([N+](=O)[O-])s1)c1ccncc1,-1.03%
2,Cn1c(SCC(=O)N/N=C/c2ccc([N+](=O)[O-])s2)nnc1-c1ccccc1,17.5%
3,O=C(N/N=C\c1ccc([N+](=O)[O-])s1)c1cncc(Br)c1,-10.5%
4,O=C(Nc1ccc2c(c1)CCC2)c1ccc(Cl)nc1,8.38%
5,COC/C=C/C1=CC2=CC(=O)C(C)(OC(=O)c3cnc4ccccc4n3)C(=O)C2=CN1c1cccc(C#N)c1 (stereo not drawn),0.42%
6,O=C(CSc1nccc(=O)[nH]1)N1CCOCC1,-10%
7,CN(CCCCN1CCOCC1)Cc1nc(-c2ccc3c(c2)OCO3)no1,-10.5%
8,CCn1cc(C(=O)c2cccs2)c2ccccc21,-0.847%
9,O=C(CSc1nnc(SCc2ccccc2)s1)N/N=C/C=C/c1ccccc1[N+](=O)[O-],8.59%
10,CCn1cc(C(=O)N2CCN(c3ccccc3F)CC2)c(=O)c2ccc(C)nc21,-6.12%
11,c1ccc(-c2cc(-c3ccncc3)nc3ccc4ccccc4c23)cc1,-9.12%
12,Cc1ccc2nc(/C(C#N)=C/c3ccc(-c4cccc([N+](=O)[O-])c4)o3)[nH]c2c1,-10.4%
13,N#C/C(=C\c1ccc([N+](=O)[O-])o1)c1nc2ccccc2[nH]1,7.25%
14,COC(=O)c1[nH]c2cc(OC)ccc2c1NC(=O)c1ccc2c(c1)OCO2,-8.72%
15,CCc1cc(C(=O)Nc2ccc(OC)nc2)sc1C,4.89%
16,COc1ccc(NC(=O)c2cccs2)cn1,2.51%
17,O=C(Nc1cccnc1)c1ccc(Br)s1,12.6%
18,CCc1sc(C(=O)Nc2cccnc2)cc1Br,-8.13%
19,O=S(=O)(c1ccc(-c2csc(-c3cccnc3)n2)cc1)N1CCCC1,0%
20,Cc1cc(C)n(CC(O)Cn2cnc3c2c(=O)n(C)c(=O)n3C)n1 (stereo not drawn),-7.83%
21,CCN(CC(=O)NCc1ccc(Cl)cc1)C(=O)CSc1cccc(C(F)(F)F)c1,5.75%
22,COc1ccc(C2=NN(CN3C(=O)C(=O)c4ccccc43)C(c3ccc(OC)cc3)C2)cc1 (stereo not drawn),-8.46%
23,Cc1nc2c(C#N)cnn2c2c1CCN(Cc1ccccc1)N2C,0.51%
24,Nc1cc(N2CCCCCC2)c2nonc2c1[N+](=O)[O-],-0.89%
25,Nc1ccc2nonc2c1[N+](=O)[O-],-75.7%

row,Compound,inhibition
1,COCCn1c(=S)[nH]c2cc(C(=O)NCCCN3CCOCC3)ccc2c1=O,-1.91%
2,O=C(NC1CCSC1=O)c1cccc(Cl)c1 (stereo not drawn),3.01%
3,CN1/C(=C\C=O)C(C)(C)c2ccccc21,1.84%
4,CCN1/C(=C\C=C\C2=[N+](CC)c3ccccc3C2(C)C)C(C)(C)c2ccccc21,-46.5%
5,O=C(Nc1cc2c3c(c1)CC(=O)N3CCC2)c1cccc(F)c1,6.53%
6,O=C(c1ccc(F)cc1)c1ccc(N2CCCCC2)cc1,-11.2%
7,CN(CC(=O)Nc1ccc(S(N)(=O)=O)cc1)c1ccccc1,14.4%
8,Cc1ccccc1NC(=O)c1ccccc1O,4.26%
9,CSc1ccccc1C(=O)Nc1cc(C)ccc1C,7.98%
10,O=[N+]([O-])c1cccc(-c2cc3ccccc3[nH]2)c1,-7.23%
11,O=C(N/N=C/c1cc2ccccc2[nH]1)c1ccccc1Cl,12.6%
12,COc1ccc(N(CC(=O)N2CCN(c3cc(C)ccc3C)CC2)S(=O)(=O)c2c(C)noc2C)cc1,4.32%
13,CCC(C)NC(=O)C1c2ccccc2C(=O)N(c2ccc(OC)cc2)C1c1ccc(OC)cc1 (stereo not drawn),-3.48%
14,O=C(N/N=C/c1cc(Br)c(O)c(Br)c1O)c1cccnc1,-12.7%
15,O=C(N/N=C/c1cc2ccccc2nc1Cl)c1ccncc1,-3.32%
16,O=C(N/N=C/c1ccccc1Cl)c1ccncc1,-2.44%
17,O=C(N/N=C/c1ccc(O)cc1O)c1ccncc1,1.18%
18,O=C(N/N=C/c1cc(Br)c(O)c(Br)c1)c1cccnc1,19.1%
19,Nc1nonc1-n1nnc(C(=O)N/N=C/c2c(Cl)cccc2Cl)c1CSC1=NCCS1,-8.07%
20,Nc1nonc1-n1nnc(C(=O)N/N=C/c2ccc(Br)cc2)c1CSC1=NCCS1,6.84%
21,O=C(N/N=C/c1cc2c(cc1Cl)OCO2)c1ccncc1,-3.87%
22,COc1ccc(CNC(=O)CCNS(=O)(=O)c2ccc(Br)s2)cc1,-1.05%
23,O=C(CN1C(=O)C2C3C=CC(C3)C2C1=O)Nc1nc(SCc2ccc(Cl)cc2)n[nH]1 (stereo not drawn),3.67%
